BoNT A protease: inhibitors of Botulinum neurotoxin A light chain protease. multiplex microsphere protease substrate cleavage, flow cytometry. 360,000 tested, 0.17% active. inhibition, % at 10 µM; note: plate controls were buffer without enzyme for full effect and enzyme alone for no effect
MazEF act: MazEF (E. coli) toxin RNase activation; 350,000 tested, 0.32% active; activation, % at 20 µM; AID 504720; P0AE70; FAM/BHQ RNA-DNA oligo cleavage fluorescence, 5 h; in the data active = activation above about 50%
BoNT F protease: inhibitors of Botulinum neurotoxin F light chain protease. Multiplex microsphere protease cleavage assay, flow cytometry. inhibition, % at 10 µM. 360,000 tested, 0.22% active. AID 588497; in the data active = inhibition above about 35%, passing the limit was not always enough; inconclusive = no clear call, values can overlap the other calls; note: plate controls were buffer without enzyme for full effect and enzyme alone for no effect
Anthrax LF inh2: inhibitors of Bacillus anthracis lethal factor protease; AID 588501; multiplex microsphere protease cleavage assay, LF; 360,000 tested, 0.12% active; inhibition, % at 10 µM; note: plate controls were buffer without enzyme for full effect and enzyme alone for no effect
Autofluor counter: compound fluorescence in toxin protease inhibitor counterscreen; 360,000 tested, 3.1% active; fluorescence intensity (no concentration beside the values); compound autofluorescence counterscreen, microsphere flow cytometry; stronger effect = higher value; in the data active = fluorescence intensity above about 16000; inconclusive = no clear call, values can overlap the other calls
Active calls of the source: *; ? = inconclusive; · = not tested or not shown. Sampled rows, rich in hits. Any-hit rate of the full collection: about 3.7%. Cut-off read from the data, not from the text of the source, unless noted: active = inhibition above about 30%; inconclusive = no clear call, values can overlap the other calls; inactive = below that.

SMILES	BoNT A protease	MazEF act	BoNT F protease	Anthrax LF inh2	Autofluor counter
O=c1c2c(nc3nc(NCc4cccc(Cl)c4)[nH]n13)CCC2	-1	1	-2	0	4816
COc1ccc(OCCSc2nnc(CCNC(=O)c3ccc(OC)cc3)n2C)cc1	0	0	3	4	8027
Cc1cc(C)cc(Nc2nc3c([nH]2)c(=O)n(C)c(=O)n3C)c1	0	2	-6	0	2591
Cc1ncc([N+](=O)[O-])n1CC(=O)Nc1cccc(C(F)(F)F)c1	6	0	?	-7	3435
Cc1oc(-c2ccccc2F)nc1CN1CCC(C(=O)NC2CCCCCCC2)CC1	1	0	2	-1	16243*
CC1(C(=O)Nc2ccc3c(c2)OCO3)Cc2c(-c3cccc(C(F)(F)F)c3)ccnc2O1 (stereo unspecified)	0	·	-9	1	2827
COc1nc(OC)nc(N2CCC(C(=O)NCc3cccs3)CC2)n1	?	3	3	0	21111*
CCOC(=O)c1sc(=S)n(-c2ccccc2Cl)c1SC	2	-11	5	-1	6821
COc1cc(CN(CCN(C)C)Cc2ccccc2)ccc1OCc1ccccc1	1	13	9	5	3833
O=C(Nc1ccc(-c2nc3ccccc3o2)cc1)c1cc(-n2cnnc2)ccc1Cl	0	-26	-2	-1	23846*
CCOc1ccccc1N1CCN(Cc2cccc(OC)c2OC)CC1	0	5	-3	0	16205*
COc1ccc(NC(=O)C2(C)CCN2Cc2cccc(OC)c2OC)cc1OC (stereo unspecified)	0	·	-4	-7	3042
CCOC(=O)CSc1nc2ccccc2c(=O)n1-c1ccc(C(=O)NCCOC)cc1	0	-6	-1	-4	21747*
CCOC(=O)C1=CC[C@]2(C)c3c(c4ccccc4n3C)C(=O)C1N2C	0	1	-8	-6	4149
CCC(C)[C@H](NC(=O)N1CCn2c1nc1ccccc12)C(=O)NCc1ccccc1 (stereo partly specified)	1	15	5	0	5525
Cc1cc(C)n(C/C=C/Cn2nc(C)cc2C)n1	?	-1	-2	0	20615*
Cc1ccc(NC(=O)CSc2nnc(-c3ccncc3)n2N)cc1C	-1	5	-4	0	24163*
COc1ccc(NC(=O)CSc2nc3ccccc3c3nc4ccccc4n23)cc1	-1	-50	-17	-1	2453
CCOc1ccc(-c2c(C#N)c(N)nc3sc(C(=O)c4ccccc4)c(N)c23)cc1	10	-160	2	8	4289
CCOC(=O)C1=C(COC(=O)c2nc(Cl)ccc2Cl)NC(=O)NC1C (stereo unspecified)	-2	10	-4	-3	?
CCOC(=O)N1CCN(C(=O)CN(c2ccc(OC)c(OC)c2)S(C)(=O)=O)CC1	-1	4	2	1	16773*
CCN(CC)C(=O)c1cccc(-c2ccc(OC)cc2)c1	1	4	0	-1	21818*
COc1ccc(-c2cc(C(F)(F)F)c(C#N)c(SCC(=O)Nc3nc(C)co3)n2)cc1	1	-23	7	0	9977
CSCCC(N=Cc1c(O)n(-c2ccc(Br)cc2)c(=O)[nH]c1=O)C(=O)OC(C)(C)C (stereo unspecified)	?	2	4	1	21352*
CC(C)CCNC(=O)CSc1nc2ccsc2c(=O)n1NC(=O)c1ccccc1	1	4	2	-3	21825*
SMILES	BoNT A protease	MazEF act	BoNT F protease	Anthrax LF inh2	Autofluor counter
Cc1ccccc1S(=O)(=O)Cc1ccc(C(=O)NC(C)c2ccc3c(c2)OCCO3)o1 (stereo unspecified)	0	2	-6	0	5946
CN1CCN(c2ccccc2NC(=O)COc2ccc(Br)cc2)CC1	4	2	2	-2	21142*
Cn1c(=O)c2cc(S(=O)(=O)NC(Cc3ccccc3)C(=O)NCc3ccco3)ccc2n(C)c1=O (stereo unspecified)	0	-5	-5	6	5559
O=c1cc(O)c2c(=O)n(Cc3ccccc3)c3ccccc3c2o1	4	-5	1	0	3241
Cc1cccc2cc(-c3ccccc3)c(-c3ccccc3)c[n+]12	38*	23	-46	8	5605
O=C(NCc1ccco1)c1cc(-c2ccc(Cl)cc2)on1	1	-24	1	-1	22771*
Cc1ccc(CN2C(=O)CCC2C(=O)NCc2cccnc2)cc1 (stereo unspecified)	4	-3	2	-6	21210*
O=C(/C=C/c1ccco1)Nc1sc2c(c1C(=O)O)CCC2	-1	-5	-4	-4	16426*
C/C(=N\NC(N)=O)C1CC(Cc2ccccc2)C(=O)O1 (stereo unspecified)	-3	7	23	-11	4380
CN1CCC(=NOc2ccc([N+](=O)[O-])cc2)CC1	1	14	-2	3	1998
COC(=O)NC1CSCC1OC(=O)c1ccc(Br)cc1 (stereo unspecified)	?	7	2	-3	22183*
CCN(CC)S(=O)(=O)c1ccc(/C=C/C(=O)OCC(=O)N(C)C)cc1	0	5	0	-2	3306
CCOC(=O)N1CCC(=NNS(=O)(=O)c2cccc([N+](=O)[O-])c2)CC1	-8	47	-8	-2	22772*
O=C(NC(Cc1ccccc1)C(=O)O)c1ccccc1 (stereo unspecified)	0	9	10	-5	4594
N#Cc1ccc(OCC(=O)N2CCCC2=O)cc1	0	1	1	-1	5271
Cc1ccnc(-n2c(C)nc3ccccc3c2=O)c1	0	5	0	-6	9907
C[C@@H]1CN(Cc2nnnn2CC(=O)NCCCn2cccn2)C[C@H](C)O1	0	-4	-2	-1	3007
O=C(Nc1ccc2oc(-c3ccccc3)nc2c1)c1cc(-n2cnnc2)ccc1Cl	0	54*	-10	-8	4432
CCOC(=O)c1ncn2c1C(=O)OC2(C)C	?	5	2	1	19113*
CSc1ccccc1C(=O)Nc1ccc(C)c(C)c1	?	-4	1	-9	16135*
COc1ccc(C2C(C(C)=O)=C(O)C(=O)N2C)c(OC)c1 (stereo unspecified)	-1	-4	?	7	3990
CNc1nc(N)c([N+](=O)[O-])c(Nc2ccccc2OC)n1	-2	10	-22	0	2859
O=C(NCc1ccccn1)c1ccc(Cl)c(NC2=NC3CS(=O)(=O)CC3S2)c1 (stereo unspecified)	-1	2	-1	-3	6469
COCCCNC(=O)CSc1nc2ccccc2c(=O)n1CCCN1CCCCC1	-1	10	4	1	4142
O=c1ncccn1C1OC(CO)C(O)C1O (stereo unspecified)	0	·	8	2	5378
COc1ccc(OCCCC(=O)Nc2cc(S(=O)(=O)N3CCCCC3)ccc2C)cc1	2	-13	1	0	4674

Screens as filed in PubChem BioAssay.
